# SARS PLpro yeast = blocks SARS-CoV papain-like protease in a yeast assay. S. cerevisiae expressing SARS-CoV PLpro, growth rescue. Potency, µM (doses to about 32.9 µM), for inactives: at the highest dose activity, positive = growth rescue, actives largely listed as activators. hit rate 0.19% among 330,000; calls by dose curve; note: 0% is about no effect; nearly all actives have a fitted effect of over 55% in size
# Pf growth 96h = inhibits malaria parasite growth, 96 h; P. falciparum luciferase reporter growth, 96 h; Potency, µM (highest dose often 28.7 µM), for the others: at the top dose activity change, negative = inhibition, hits mostly inhibitors; hit rate 6.9% among 320,000; note: % is set by controls: 0 for no effect and ±100 for the full control effect
#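 P. falciparum expressing integrated firefly luciferase grown in erythrocytes (2% hematocrit, 0.05% parasitemia final) with compounds for 96 hours at 37 C, 5% CO2. Growth inhibition read as loss of luminescence after adding luciferase detection reagent.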
# NS1 function inh = influenza NS1 inhibition | hit rate 0.4% among 270,000 | Potency, µM (titrated, usually from 46.1 µM), inactives show at the highest dose activity, positive = more growth; calls by dose curve; note: actives are rising curves; nearly all actives have a fitted effect of over 50% in size
#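 OD600 was taken as the measure of yeast growth restored by compound in an NS1-expressing S. cerevisiae strain. Cells had been washed out of glucose medium and diluted 1:100 into galactose -URA medium, pH 6.0.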
# Pf growth 48h = P. falciparum growth inhibition at 48 hours (one generation); P. falciparum luciferase growth in erythrocytes, 48 h; Potency, µM (doses to about 28.7 µM), inactives show at the highest dose activity change, negative = inhibition, actives largely listed as inhibitors; hit rate 5.9% among 310,000; note: % is set by controls: 0 for no effect and ±100 for the full control effect
#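 Compounds are pin-transferred into medium, infected erythrocytes (2% hematocrit, 0.1% parasitemia final) are added, and plates sit one parasite generation at 37 C in 5% CO2. Detection reagent is then added and luminescence measured.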
# * marks the source's active call; other numbers are inactive results; ? = inconclusive; . = no result shown; [ ] = another dose, or the depositor's remark. This is a sample that favours compounds with a hit; in the whole collection about 10% have one here. Unless noted, calls come from the whole dose curve; as a rule, active = well fitted inhibition curve with a large enough effect; inconclusive = small, poorly fitted or top-dose-only effect, or another doubt; inactive = no such curve, though single readings can be large or run the other way. Potency is the fitted concentration of half-maximal effect.
SMILES,SARS PLpro yeast,Pf growth 96h,NS1 function inh,Pf growth 48h
COc1cccc(CNC(=O)C2CCC(CNS(=O)(=O)c3cccc4cccnc34)CC2)c1 (stereo not drawn),6.1%,?,6.0%,?
CC(=O)NC(CC(=O)N(Cc1ccccc1)c1cccc(C)c1)c1ccccc1 (stereo not drawn),7.5%,?,14.2%,?
CC(C)(C)n1nc(-c2ccc(Cl)cc2)c2c(N)ncnc21,-24.9%,3.7µM*,-81.1%,11.7µM*
COCCN(C(=O)CCc1nnc(Cc2c[nH]c3ccccc23)o1)C(C)C,4.1%,?,11.4%,1.9%
CC1(C)Cc2c(cnn2-c2cccc(F)c2)C(NC(=O)CSc2ccccn2)C1 (stereo not drawn),-3.0%,?,8.9%,11.6%
COc1ccc(Br)cc1C(=O)Nc1cccc2ncccc12,-0.7%,-7.3%,-2.8%,0.6%
O=C(CCl)Nc1cc(-c2ccccc2)nn1-c1ccccc1,22.9%,6.57µM*,-108.2%,.
COc1ccc(NC(=O)N(C)C[C@H]2Oc3c(NS(=O)(=O)c4cccs4)cccc3C(=O)N([C@@H](C)CO)C[C@@H]2C)cc1,-0.6%,.,.,.
COc1cccc(NC(=O)Nc2cc(C(=O)O)ccc2N2CC3CC(C2)c2cccc(=O)n2C3)c1 (stereo not drawn),-4.2%,1.47µM*,17.3%,-7.5%
Cc1nnc2sc(SCC(=O)Nc3ccc(Cl)cc3)nn2c1=O,1.7%,?,5.5%,?
CCn1cc(C(=O)O)c(=O)c2cc(F)c(N3CCN(C(=S)NC(=O)c4ccccc4)CC3)cc21,-2.4%,?,6.2%,?
CCCNC(=O)C1CN(C(=O)c2nn(Cc3ccccc3)c(=O)c3ccccc23)c2ccccc2O1 (stereo not drawn),1.1%,11.7µM*,.,10.4µM*
CN(C)c1ccc(CC(=O)c2nc3ccccc3s2)cc1,7.6%,3.29µM*,3.1%,?
COc1ccc(CN(CC(=O)NCc2ccccc2)C(=O)CCC(=O)Nc2nccs2)cc1,2.2%,35.5%,1.7%,-19.0%
COc1ccc(CNC(=O)C(c2ccncc2)N(C(=O)Cc2cccs2)c2ccc(C)cc2)cc1 (stereo not drawn),-1.4%,?,-34.4%,?
O=C(C1CC1)N1CCc2cc(S(=O)(=O)NCc3ccccc3)ccc21,1.6%,?,0.4%,36.0%
Cc1nc(CN2CCOCC2)cc(=O)[nH]1,0.1%,50.9%,4.0%,13.0%
O=C(c1ccc(F)cc1F)N1CCN(S(=O)(=O)c2ccc3c(c2)OCCO3)CC1,-9.7%,9.28µM*,.,?
Cc1nn(Cc2ccc(Cl)cc2Cl)c(C)c1NC(=O)c1nn(C)cc1Cl,-6.1%,?,5.5%,-3.6%
C[C@@H]1c2ccccc2Cn2cc3c(c21)C(=O)c1cccc(OP(=O)(O)OCc2ccccc2)c1C3=O,.,.,-3.1%,.
C#CCOCCOCCOCCNc1nc(N2CCOCC2)nc(N2CCN(C(=O)CCCCCCCCCCNC(=O)[C@@H](CCC(=O)O)n3cc(CCCCCN)nn3)CC2)n1,-1.2%,?,.,14.7µM*
C=CCN(c1ccccc1)S(=O)(=O)c1cc(C(=O)NC2=NCCS2)ccc1Cl,-4.3%,?,.,?
Cc1ccc(CSc2nn3c(=O)c(C)nnc3s2)cc1,8.5%,?,-1.9%,8.28µM*
Cc1noc(NS(=O)(=O)c2ccc(NC(=O)/C=C/c3ccc(Br)cc3)cc2)c1C,-1.4%,?,-4.8%,9.3%
CCc1ccc(NC(=O)C2CCCN(S(=O)(=O)c3cnc[nH]3)C2)cc1 (stereo not drawn),1.3%,?,-11.4%,-5.7%
SMILES,SARS PLpro yeast,Pf growth 96h,NS1 function inh,Pf growth 48h
COC(=O)CN(c1ccccn1)S(=O)(=O)c1ccccc1,1.6%,2.33µM*,-11.1%,22.8%
CCOP(=O)(c1ccccc1)C(O)c1ccc(F)cc1 (stereo not drawn),19.1%,7.38µM*,4.4%,-5.4%
CS(=O)(=O)c1ccc(Cl)c(NC(=O)c2cccc(-n3cnnn3)c2)c1,-0.5%,5.7%,.,-7.6%
Cn1cc(C(=O)N/N=C/C2=C(N3CCOCC3)C(=C\c3ccccc3)/CC2)ccc1=O,-29.8%,?,11.1%,13.7%
CN(C)C1(CNC(=O)C2CCN(S(=O)(=O)c3ccccc3C(F)(F)F)CC2)CCCCC1,-0.2%,?,3.4%,?
Cc1ccc(-c2cc(C(=O)N/N=C/c3ccccc3O)n[nH]2)o1,22.0%,?,-35.6%,5.22µM*
Cc1ccnc(NS(=O)(=O)c2cccc([N+](=O)[O-])c2)c1,-1.0%,23.7%,-6.4%,-3.8%
CCN1C(=O)[C@H]2[C@@H](c3ccc(-c4ccc(F)cc4)c(OC)c3)N3CCC[C@@]3(C(=O)OC)[C@H]2C1=O,-0.9%,7.38µM*,.,7.38µM*
C=CCN(c1ccccc1)S(=O)(=O)c1cccc(C(=O)NC2CCN(Cc3ccccc3)CC2)c1,1.2%,11.7µM*,.,10.4µM*
COc1ccc(NC(=O)CNC(=O)Cn2cnc3sc(C)c(C)c3c2=O)cc1OC,-2.6%,10.4µM*,-1.5%,0.7%
COc1ccc(-c2oc3ccccc3c2C#CC(C)(C)O)cc1,1.8%,1.85µM*,.,?
Cc1ccc(-c2nn(C(C)(C)C)c3ncnc(NS(=O)(=O)c4ccc([N+](=O)[O-])cc4)c23)cc1,-3.2%,?,.,?
COC(=O)c1ccccc1NC(=O)C(C)c1ccc([N+](=O)[O-])cc1 (stereo not drawn),0.0%,?,.,-22.9%[5.75 µM]
OC1(c2ccc3c(c2)OCO3)CCN(Cc2ccccn2)CC1,-1.4%,-19.0%,2.7%,10.3%
C=CCN(c1ccc(F)cc1)S(=O)(=O)c1cc(C(=O)NC2CCC(O)CC2)ccc1Cl (stereo not drawn),-3.3%,5.22µM*,.,?
Cc1cccc(CSc2nn3c(=O)c(C)nnc3s2)c1,-8.1%,?,8.4%,10.4µM*
O=C(NC1CCN(Cc2ccccc2)CC1)c1cccc(S(=O)(=O)Nc2ccc(F)cc2)c1,0.1%,2.08µM*,.,4.15µM*
Cc1ccc(-c2nc(N)c3c(-c4ccc(C)cc4)nn(C(C)(C)C)c3n2)cc1,2.7%,?,2.8%,-17.4%
CCCCCCCCCCCCCC[N+](C)(C)C,.,0.953µM*,.,0.953µM*
CCCCCCCCCCCCCCCC[N+](C)(C)C,.,2.94µM*,.,4.15µM*
COc1ccc2c3n(nc2c1)CCN=C3c1cc(Cl)c(N)c(Cl)c1,-14.3%,?,.,13.1µM*
COc1cc(NC(=O)C2C3CCC(O3)C2C(=O)O)cc(OC)c1 (stereo not drawn),1.5%,?,21.2%,61.8%
Fc1ccc(CSc2nc3ncc(Br)cc3[nH]2)cc1,2.8%,9.28µM*,0.0%,.
CCCc1cc(=O)n2nc(N3CCC(C(=O)NCc4ccco4)CC3)sc2n1,2.0%,29.8%,4.5%,-5.4%
CC(Oc1ccc(Cl)cc1Cl)C(=O)NNC(=O)C(=O)N1CCCCC1 (stereo not drawn),10.9%,?,-10.2%,4.4%
SMILES,SARS PLpro yeast,Pf growth 96h,NS1 function inh,Pf growth 48h
O=S(=O)(c1ccc2c(c1)OCCO2)N1CCC(O)(c2ccc(Cl)cc2)CC1,-14.1%,9.28µM*,-34.9%,8.9%
O=C(NCCC(=O)N1CCC2(CC1)NCCc1[nH]cnc12)c1ccc(Br)cc1,-0.9%,?,-11.1%,-12.8%
Cc1ncoc1C(=O)N1CCCC(C(=O)c2cccc(C(F)(F)F)c2)C1 (stereo not drawn),0.1%,?,-2.7%,2.2%
O=C(O)c1cn(-c2ccc(F)cc2)c2cc(N3CCNCC3)c(F)cc2c1=O,.,3.38µM*,.,?
CCOCCCn1c(=N)c(S(=O)(=O)c2ccc(C)cc2)cc2c(=O)n3cc(C)ccc3nc21,-0.3%,?,14.8%,0.0%
O=C(CSc1nnc(Nc2ccccc2)s1)NCc1cccs1,-1.5%,11.7µM*,8.1%,0.3%
